Potency and affinity values are given separately. The source made the active and inactive calls. No rule for the calls is given here.
Experiment: HIV-1 Env-mediated cell fusion inhibitors, dose response, CCR5-tropic Env (AID 2279)
Conditions: CCR5-tropic HIV-1 Env, reporter read-out; series mostly up to 50 µM; inhibition: at the top concentration

| Compound | inhibition |
| --- | --- |
| O=C(Nc1cccc(C(F)(F)F)c1)c1cccc(NS(=O)(=O)c2ccc(O)c(C(=O)O)c2)c1 | -10.3% (inactive) |
| COc1cc(/C=C2\S/C(=N/S(=O)(=O)c3ccc(C)cc3)NC2=O)c([N+](=O)[O-])cc1OC | -8.6% (inactive) |
| O=C(O)CN1C(=O)/C(=C\c2cccc(OCc3ccc(Cl)cc3)c2)SC1=S | 28.8% (inactive) |
| Cc1cn2c(N)c(C=C3C=C(Cl)C(=O)C(Cl)=C3)c(=O)nc2s1 | 12.1% (inactive) |
| O=C1NN(c2ccc(Cl)c(Cl)c2)C(=O)/C1=C/c1cccc(OC(=O)c2cccs2)c1 | 16.1% (inactive) |
| N#Cc1c(-c2ccccc2)nc(SCC(=O)Nc2ccc(OC(F)(F)Cl)cc2)[nH]c1=O | -0.77% (inactive) |
| Cc1ccc(-c2cc(C(=O)Nc3ccc(S(=O)(=O)Nc4onc(C)c4C)cc3)c3ccccc3n2)cc1 | -9.23% (inactive) |
| O=C(O)/C=C/C(=O)Nc1ccc(C2(c3ccc(NC(=O)/C=C/C(=O)O)cc3)c3ccccc3-c3ccccc32)cc1 | 4.84% (inactive) |
| COc1ccc(-c2nn(-c3ccccc3)cc2/C=C\C(=O)Nc2ccc(C(=O)O)cc2)cc1 | 31.8% (inactive) |
| COc1cccc(NS(=O)(=O)c2ccc3c(c2)C2C=CCC2C(c2ccc(C(=O)O)cc2)N3)c1 (stereo not given) | 11.7% (inactive) |
| Cc1ccccc1N/N=C/c1sc(=O)n(Cc2cccc(C(=O)O)c2)c1Cl | 37.8% (inactive) |
| O=C(O)C1Nc2c(cccc2C(F)(F)F)C2C=CCC12 (stereo not given) | 9.45% (inactive) |
| N#Cc1c(-c2ccccc2)nc(SCc2cccc(Cl)c2)[nH]c1=O | -9.74% (inactive) |
| CC1=NN(c2ccc(C(=O)O)cc2)C(=O)/C1=C\c1ccc(OC(=O)c2cccs2)cc1 | 9.07% (inactive) |
| Cc1c(CCC(=O)O)c(=O)oc2c(C)c3occ(-c4ccc(Cl)cc4)c3cc12 | 11.6% (inactive) |
| O=C(O)COc1ccc(/C=N/NC(=O)c2ccc(-c3csc(Nc4ccc(Cl)cc4)n3)cc2)cc1 | 7.13% (inactive) |
| CCOc1cc(/C=C2/C(=N)N3C(=NC2=O)SN=C3S(=O)(=O)C(C)C)ccc1OC(=O)c1ccco1 | -12.2% (inactive) |
| O=C(O)c1ccc(/C=N/NC(=O)c2ccc(CN3c4cccc5cccc(c45)S3(=O)=O)cc2)cc1 | -6.34% (inactive) |

| Compound | inhibition |
| --- | --- |
| O=C(O)c1cc(N2N=C(C(F)(F)F)/C(=C/C=C/c3ccco3)C2=O)ccc1Cl | 17.9% (inactive) |
| O=C(CSc1nc2ccccc2c(=O)n1Cc1ccccc1)Nc1ccc(Br)cc1C(=O)O | 7.04% (inactive) |
| O=C1/C(=C2\C(=O)N(Cc3ccc(F)cc3)c3ccccc32)SC(=S)N1CCS(=O)(=O)O | -4.42% (inactive) |
| O=C(O)C(c1ccccc1)N1C(=O)/C(=C\c2ccc(O)c(O)c2)SC1=S (stereo not given) | -7.75% (inactive) |
| CC(/C=C1\SC(=S)N(c2ccc(C(=O)O)cc2)C1=O)=C\c1ccccc1 | -3.04% (inactive) |
| O=c1[nH]c(=S)[nH]c2c1C(c1ccc(Br)cc1)c1c([nH]c(=S)[nH]c1=O)O2 | 21% (inactive) |
| Cc1ccc(-c2nn(-c3ccccc3)cc2/C=C2\SC(=S)N(CC(=O)O)C2=O)cc1 | -2.87% [at 25 µM] (inactive) |
| CS(=O)(=O)C1=NSC2=NC(=O)/C(=C\c3cccn3-c3ccc(Cl)cc3)C(=N)N21 | -11.3% (inactive) |
| COC(=O)c1sc(-c2ccc(C(C)(C)C)cc2)cc1NC(=O)CSCC(=O)O | 9.91% (inactive) |
| O=C(O)C1Nc2ccc(Br)cc2C2C=CCC12 (stereo not given) | 5.92% (inactive) |
| O=C(O)CN1C(=O)/C(=C\c2cc(Br)ccc2OCc2ccccc2F)SC1=S | -3.94% (inactive) |
| O=C(O)COc1ccc(Br)cc1C(c1c(C(=O)O)[nH]c2ccccc12)c1c(C(=O)O)[nH]c2ccccc12 | 6.84% (inactive) |
| O=C(O)CSc1cc(C(=O)c2cc(F)ccc2O)cn2c(=O)c3c(-c4ccccc4)csc3nc12 | 24.1% (inactive) |
| CCOc1cc(/C=C2/C(=N)N3C(=NC2=O)SN=C3S(=O)(=O)CC)ccc1OC(=O)c1ccco1 | -0.67% (inactive) |
| CCc1nnc(NS(=O)(=O)c2ccc(N/C=C(\C=O)c3nc4cc(Cl)ccc4o3)cc2)s1 | -1.49% (inactive) |
| COc1cc(NS(=O)(=O)c2ccc(Nc3nc(-c4ccccc4)cs3)cc2)nc(OC)n1 | 11.2% (inactive) |
| CCOc1ccc(C2C(C(=O)Nc3ccccc3)=C(C)N=c3s/c(=C/c4cccc(OCC(=O)O)c4)c(=O)n32)cc1 (stereo not given) | 17% (inactive) |
